A short description of experiment [1]: HepG2 liver cancer cell viability effects, profiling panel, resazurin fluorescence, 24 h, PK04 Diversity Set (AID 1172). Particulars: higher = more signal. In general terms: Alamar Blue is a resazurin reagent that responds to reducing activity.
Experiment [2] is described as follows: basal S. cerevisiae growth modulation, no modifier, primary screen, OD600, strain BY4716, 24 h, basal condition (AID 1173). As to conditions: OD600, 24 h, higher = more signal, called active from +8 up or from −8 down.
The nature of experiment [3]: MM1S myeloma cell viability, profiling panel, resazurin fluorescence, basal, 24 h, PK04 Diversity Set (AID 1174).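 Also: MM1S multiple myeloma cell line.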 Particulars: higher = more signal, called active from +8 up or from −8 down.
Experiment [4] deals with Dihydroorotate dehydrogenase (quinone), mitochondrial (Plasmodium falciparum (isolate 3D7)) (UniProt Q08210). Kind of experiment: PfDHODH enzyme inhibitors, primary screen, biochemical, C-terminal His tag, absorbance 600 nm (AID 1175).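 Also: recombinant parasite enzyme with a five histidine tag at its C terminus.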 Particulars: DCIP absorbance 600 nm, higher = more signal, called active from +8 up or from −8 down.
Experiment [5] in a line: P. aeruginosa biofilm formation inhibitors, primary screen, strain PAO1, LB-PBS medium, absorbance 600 nm (AID 1176). As to conditions: P. aeruginosa PAO1 growth/biofilm, A600, 12 h; higher = more signal.
The nature of experiment [6]: S. cerevisiae RM11-1a growth modifiers, primary screen, strain RM11-1a, OD600, basal, 24 h (AID 1177).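 Also: cultures grown under basal conditions with no added stressor.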 Particulars: OD600, 24 h, higher = more signal, called active from +8 up or from −8 down.
A short description of experiment [7]: E. coli acrAB mutant growth effects, primary screen, E. coli filamentation inducers, strain DRC39, OD650, 24 h (AID 1178).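 Also: growth measured as culture turbidity by optical density at 650 nm.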 Particulars: higher = more signal, called active from +8 up or from −8 down.
A short description of experiment [8]: E. coli acrAB mutant growth effects, primary screen, E. coli filamentation inducers, strain DRC39, OD650, 48 h (AID 1179).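 Also: screen aims at cell division blockers that make cells filament.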 As to conditions: E. coli DRC39 delta-acrAB growth, higher = more signal, called active from +8 up or from −8 down.
Experiment [9] can be described thus: RPMI8226 myeloma cell viability, profiling panel, resazurin fluorescence, basal, 24 h, PK04 Diversity Set (AID 1180).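 Also: RPMI8826 multiple myeloma cell line at 5000 cells per well.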 As to conditions: higher = more signal.
The target in experiment [10] is E3 ubiquitin-protein ligase XIAP (Homo sapiens) (UniProt P98170). As to the kind of experiment: XIAP binders, primary screen, biophysical, small-molecule microarray, fluorescence 635 nm (AID 1181).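 Also: score merges 667 nm emission and signal to noise over triplicate slides.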 Particulars: small-molecule microarray binding, higher = more signal.
For experiment [11], the system named is XIP peptide (Xip251-270) binding. As to the kind of experiment: small-molecule binders of XIP peptide, primary screen, biochemical, small-molecule microarray, fluorescence 635/667 nm, 0.1 µg/mL protein (AID 1182). Particulars: fluorescent protein binding, 635 nm, higher = more signal, called active from +8 up or from −8 down.
The subject of another experiment is XIP peptide (Xip251-270). As to the kind of experiment: small-molecule binders of XIP peptide, primary screen, biochemical, small-molecule microarray, fluorescence 635/667 nm, 0.5 µg/mL protein (AID 1183). As to conditions: small-molecule microarray binding, fluorescence 635 nm; higher = more signal.
Experiment [12] is described as follows: Plasmodium falciparum growth inhibition, primary screen, strain 3D7, DAPI fluorescence, 100 nL (AID 1184).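 Also: parasites grown inside human red blood cells in medium with human serum.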 Particulars: P. falciparum 3D7 growth, 3 d, higher = more signal.
In experiment [13] the target is Homeobox protein Hox-A13 (Mus musculus) (UniProt Q62424). As to the kind of experiment: inhibitors of HoxA13-DNA binding, primary screen, biochemical, fluorescence polarization, labeled oligonucleotide (AID 1185). Particulars: 15 min, higher = more signal, called active from +8 up or from −8 down. On the technique in general: Polarisation of emitted light reports the rotation of a fluorescent probe.

The nature of experiment [14]: inhibitors of hydroxyurea-induced Chk1 phosphorylation, primary screen, imaging, HeLa, phospho-Chk1 antibody, percent positive cells (AID 1186). As to conditions: hydroxyurea-induced phospho-Chk1 immunofluorescence imaging, higher = more signal.
Experiment [15] is described as follows: inhibitors of hydroxyurea-induced Chk1 phosphorylation, primary screen, imaging, HeLa, phospho-Chk1 nuclear intensity (AID 1187). As to conditions: hydroxyurea-induced phospho-Chk1 immunofluorescence imaging, higher = more signal.

Structures are written as SMILES. Activity calls are given as the source filed them. Unless noted, no rule for the calls is given here.

Sequence of Dihydroorotate dehydrogenase (quinone), mitochondrial (Plasmodium falciparum (isolate 3D7)) (Q08210 whole entry, looked up): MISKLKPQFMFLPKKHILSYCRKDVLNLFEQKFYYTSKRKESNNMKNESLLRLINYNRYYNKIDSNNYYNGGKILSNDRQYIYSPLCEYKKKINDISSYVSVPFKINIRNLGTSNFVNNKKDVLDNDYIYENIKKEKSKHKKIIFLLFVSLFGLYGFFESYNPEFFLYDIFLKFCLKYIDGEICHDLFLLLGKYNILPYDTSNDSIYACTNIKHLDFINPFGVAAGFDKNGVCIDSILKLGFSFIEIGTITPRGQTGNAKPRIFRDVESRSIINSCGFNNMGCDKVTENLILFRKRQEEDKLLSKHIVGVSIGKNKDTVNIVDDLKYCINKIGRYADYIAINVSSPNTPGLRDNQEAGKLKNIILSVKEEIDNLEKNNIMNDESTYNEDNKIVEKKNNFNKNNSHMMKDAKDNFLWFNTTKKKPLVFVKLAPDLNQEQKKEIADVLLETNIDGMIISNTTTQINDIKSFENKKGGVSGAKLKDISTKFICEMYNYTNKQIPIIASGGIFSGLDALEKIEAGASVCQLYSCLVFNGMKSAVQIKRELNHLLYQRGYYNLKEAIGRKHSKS
Sequence of E3 ubiquitin-protein ligase XIAP (Homo sapiens) (P98170 whole entry, looked up): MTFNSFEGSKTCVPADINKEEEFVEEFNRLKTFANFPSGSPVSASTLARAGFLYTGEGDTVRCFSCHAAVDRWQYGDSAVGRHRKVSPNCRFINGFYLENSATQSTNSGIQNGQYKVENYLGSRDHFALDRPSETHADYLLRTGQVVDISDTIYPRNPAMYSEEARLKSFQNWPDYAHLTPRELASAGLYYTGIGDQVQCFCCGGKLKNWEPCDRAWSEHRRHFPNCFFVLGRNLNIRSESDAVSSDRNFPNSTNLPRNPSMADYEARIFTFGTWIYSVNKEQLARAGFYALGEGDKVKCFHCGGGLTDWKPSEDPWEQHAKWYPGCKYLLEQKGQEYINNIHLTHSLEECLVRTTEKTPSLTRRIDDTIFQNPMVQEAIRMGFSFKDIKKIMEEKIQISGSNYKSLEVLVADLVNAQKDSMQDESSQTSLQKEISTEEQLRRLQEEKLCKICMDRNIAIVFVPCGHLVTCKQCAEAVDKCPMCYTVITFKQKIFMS
Sequence of Homeobox protein Hox-A13 (Mus musculus) (Q62424 whole entry, looked up): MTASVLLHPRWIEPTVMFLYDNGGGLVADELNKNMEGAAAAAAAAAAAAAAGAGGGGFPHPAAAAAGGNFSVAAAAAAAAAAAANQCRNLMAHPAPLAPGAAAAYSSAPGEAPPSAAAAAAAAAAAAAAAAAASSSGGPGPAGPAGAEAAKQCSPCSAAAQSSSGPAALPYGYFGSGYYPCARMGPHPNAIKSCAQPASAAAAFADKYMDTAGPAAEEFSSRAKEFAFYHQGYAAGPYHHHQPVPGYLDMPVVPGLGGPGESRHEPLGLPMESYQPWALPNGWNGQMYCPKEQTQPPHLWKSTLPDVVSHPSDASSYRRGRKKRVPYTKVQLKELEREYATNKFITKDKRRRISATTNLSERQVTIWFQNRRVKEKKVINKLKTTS

With `CC(C)C[C@@H]1NC(=O)[C@H]2C[C@@H](C(=O)NCCCCCNC(=O)CS)[C@@H](c3ccc(O)cc3)N2C1=O`, the z-score in experiment [1] was -2.15; in experiment [2] it was 0.131 (inactive); in experiment [3], -0.297 (inactive); in experiment [5], 0.767 (inactive); in experiment [6], 0.665 (inactive); in experiment [7], -0.117 (inactive). Further, the z-score was -0.942 (inactive) in experiment [8]; -0.57 in experiment [9]; -0.92 in experiment [12]; -3.85 (inactive) in experiment [13]; -0.37 (inactive) in [14]; -0.291 (inactive) in experiment [15]. Besides, the composite z-score in experiment [4] was 0.204 (inactive); in [10], -0.0577; in [11] it was 0.563 (inactive); in the experiment on XIP peptide (Xip251-270), 0.692.

On to `COC(=O)[C@@]1(Cc2ccc(F)cc2)[C@H]2c3cc(C(=O)N4CCCC4)n(CCO)c3C[C@H]2CN1C(=O)c1ccccc1`, for which the z-score is -0.31 in experiment [1]; 0.894 (inactive) in experiment [2]; -1.38 (inactive) in experiment [3]; -0.278 (inactive) in experiment [5]; 0.302 (inactive) in [6]; 0.0412 (inactive) in experiment [7]. Moreover, the z-score in experiment [8] is -0.654 (inactive); in [9] it was -0.908; in experiment [12], -1.26; in experiment [13] it was -5.44 (inactive); in experiment [14] it was -0.961 (inactive); in [15] it was -0.836 (inactive). In addition, the composite z-score in experiment [4] was -0.757 (inactive); in [10], -0.16; in [11], -0.33 (inactive); in the experiment on XIP peptide (Xip251-270) it was 0.676.

In the case of `O=C1C2C=CC(C(O)c3cccs3)N(Nc3ccccc3)C2C(=O)N1c1ccccc1` (centres undefined), the z-score is -1.51 in [1]; -3.05 (inactive) in experiment [2]; -0.334 (inactive) in [3]; 1.06 (inactive) in experiment [5]; -0.272 (inactive) in [6]; 0.0187 (inactive) in experiment [7]. In addition, the z-score in experiment [8] is -0.952 (inactive); in [9], -0.717; in [12] it was -0.459; in experiment [13], -2.56 (inactive); in [14], -0.719 (inactive); in experiment [15], -0.649 (inactive). Moreover, the composite z-score in experiment [4] is -0.116 (inactive); in [10], 0.0537; in [11] it was 0.308 (inactive); with XIP peptide (Xip251-270), 0.171.

Take `C#CCN([C@H](/C=C/C1CC1)[C@@H](O)Cc1ccccc1)[C@@H](Cc1ccccc1)C(=O)OC`: the z-score was 1.82 in experiment [1]; 0.0363 (inactive) in experiment [2]; 1.59 (inactive) in experiment [3]; -0.319 (inactive) in [5]; 0.97 (inactive) in [6]; 1.07 (inactive) in experiment [7]. Also, the z-score in experiment [8] was 0.968 (inactive); in experiment [9], 0.737; in experiment [12] it was -0.752; in experiment [13] it was -4.57 (inactive); in [14], -0.587 (inactive); in experiment [15] it was -0.959 (inactive). Besides, the composite z-score is 0.373 (inactive) in [4], 0.271 in experiment [10], 0.17 (inactive) in experiment [11] and -0.205 in the experiment with XIP peptide (Xip251-270).

Consider `CC(C)C(=C=CC[C@@H](O)c1ccccc1OCCO)C[C@@H](O)c1cc(Cl)cc(Cl)c1O`, for which the z-score in [1] is -0.563; in experiment [2] it was -4.12 (inactive); in experiment [3], -1.35 (inactive); in [5], 0.354 (inactive); in [6] it was 0.184 (inactive); in experiment [7], -0.501 (inactive). The z-score is -0.796 (inactive) in experiment [8]; -0.932 in experiment [9]; -1.39 in experiment [12]; -3.09 (inactive) in [13]; -0.059 (inactive) in [14]; 0.189 (inactive) in [15]. Moreover, the composite z-score in [4] was -2.32 (inactive); in [10], -0.232; in experiment [11] it was 1.25 (inactive); in the experiment with XIP peptide (Xip251-270) it was 0.748.

`NC(=O)[C@@]1(CCS(=O)(=O)c2ccccc2)COC(c2ccc(OCCCO)cc2)=N1`: the z-score in [1] is -0.285; in [2], 0.511 (inactive); in experiment [3] it was -1.34 (inactive); in experiment [5], -0.304 (inactive); in experiment [6], 0.0637 (inactive); in [7], -0.223 (inactive). For the same compound, the z-score in experiment [8] is 0.491 (inactive); in experiment [9], -0.318; in experiment [12], 0.605; in [13], -4.75 (inactive); in [14], -0.511 (inactive); in experiment [15], -1.12 (inactive). Besides, the composite z-score was -0.809 (inactive) in experiment [4], 0.291 in experiment [10], -0.377 (inactive) in [11] and -0.395 in the experiment with XIP peptide (Xip251-270).

Regarding `CCOC(=O)C[C@H]1[C@H](OC(=O)Cc2ccc3c(c2)OCO3)[C@@H](NC(=O)c2ccccc2)c2cc(OCCCO)ccc2N1C(=O)Cc1ccc(OC)cc1`, the z-score in experiment [1] is -0.0111; in [2] it was -0.644 (inactive); in experiment [3], -0.234 (inactive); in [5], 0.407 (inactive); in experiment [6] it was -1.86 (inactive); in [7], 1.68 (inactive). The z-score in [8] is 2.05 (inactive); in [9], 0.636; in experiment [12] it was -1.35; in experiment [13], -3 (inactive); in experiment [14], -1.29 (inactive); in experiment [15], -1.25 (inactive). Moreover, the composite z-score in experiment [4] is -1.37 (inactive); in experiment [10], -0.162; in experiment [11], 0.659 (inactive); in the experiment on XIP peptide (Xip251-270), 0.288.

Take `C=CCOC(=O)[C@H]1[C@@H]2C(=O)O[C@@H](c3ccccc3)[C@@H](c3ccccc3)N2[C@@H](c2ccc(OCCOC(=O)[C@H]3C[C@H]4C(=O)NCC(=O)N4[C@H]3c3ccc(O)cc3)cc2)[C@]12C(=O)Nc1ccc(I)cc12`: the z-score in experiment [1] was 0.0134; in [2], 1.27 (inactive); in experiment [3] it was 0.478 (inactive); in experiment [5] it was 2.83 (inactive); in experiment [6] it was 1.7 (inactive); in [7] it was 0.157 (inactive). The z-score in experiment [8] is 0.987 (inactive); in experiment [9], 0.642; in experiment [12] it was -1.83; in experiment [13] it was 2.46 (inactive); in experiment [14], -1.06 (inactive); in [15], -1.08 (inactive). In addition, the composite z-score in experiment [4] is 0.383 (inactive); in experiment [10], -0.0351; in [11], -0.256 (inactive); with XIP peptide (Xip251-270), 0.7.

Turning to `COc1ccc(NN2C(C(O)c3cc(C(F)(F)F)cc(C(F)(F)F)c3)C=CC3C(=O)N(C4CCCCC4)C(=O)C32)cc1` (centres undefined), the z-score was 0.392 in experiment [1]; 0.275 (inactive) in experiment [2]; 0.0147 (inactive) in [3]; 1.21 (inactive) in [5]; -0.0874 (inactive) in experiment [6]; -0.587 (inactive) in experiment [7]. Moreover, the z-score in [8] is 0.372 (inactive); in experiment [9] it was 0.283; in [12], -0.5; in experiment [13], -3.31 (inactive); in experiment [14], -1.14 (inactive); in [15], -2.01 (inactive). Further, the composite z-score in [4] is -0.0132 (inactive); in [10], -0.0669; in [11] it was 0.0376 (inactive); in the experiment with XIP peptide (Xip251-270), 0.752.

The record behind these values is PubChem BioAssay.
